# In PubChem BioAssay (EPA / NIEHS):
# “And” between values parts separate entries of the source, which are not always exact repeats. Equal values may be shown once. Results filed as inconclusive are left out. The source made the active and inactive calls. How the source made its calls: active means hit-call score of the fitted dose curve at least 0.9, where 1 is the maximum; inconclusive means response in the unintended direction; inactive means score below 0.9.
# How the values were obtained:
# [1] = target: Nuclear receptor subfamily 1 group I member 2 (Homo sapiens) (UniProt O75469); test: NVS_NR_hPXR: NovaScreen (NVS) Nuclear Receptor Binding Assay for human Pregnane X Receptor (PXR) (AID 2283365);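 further: a drop in FRET signal versus DMSO baseline means the compound binds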
# Chain of Nuclear receptor subfamily 1 group I member 2 (Homo sapiens) (O75469 whole entry, looked up): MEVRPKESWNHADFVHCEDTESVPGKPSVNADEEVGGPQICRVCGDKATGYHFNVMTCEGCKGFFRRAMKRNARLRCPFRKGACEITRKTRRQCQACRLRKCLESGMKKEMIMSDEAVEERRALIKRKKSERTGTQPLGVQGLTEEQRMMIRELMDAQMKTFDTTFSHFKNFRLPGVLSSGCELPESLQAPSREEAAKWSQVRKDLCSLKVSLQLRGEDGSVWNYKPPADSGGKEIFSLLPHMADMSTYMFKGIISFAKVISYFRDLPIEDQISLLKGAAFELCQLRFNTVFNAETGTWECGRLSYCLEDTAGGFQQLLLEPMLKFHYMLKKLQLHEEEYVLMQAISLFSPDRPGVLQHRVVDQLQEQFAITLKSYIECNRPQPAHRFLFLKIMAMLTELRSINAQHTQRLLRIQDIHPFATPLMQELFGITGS
# Method in brief: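 Human PXR binding measured by TR-FRET in a cell-free format, 2 h exposure. Single-concentration duplicates at 25 uM preceded concentration-response retests of actives; endpoint fitted positively relative to DMSO, loss of signal indicating binding.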
# [2] = target: Estrogen receptor beta (Homo sapiens) (UniProt Q92731); test: OT_ER_ERbERb_0480: Odyssey Thera (OT) 8-hour HEK293T Protein-Complementation Assay for Estrogen Receptor-beta/-beta Homodimer (AID 2283357);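 further: active means signal gain over DMSO baseline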
# Chain of Estrogen receptor beta (Homo sapiens) (Q92731 whole entry, looked up, the tested form may be a part): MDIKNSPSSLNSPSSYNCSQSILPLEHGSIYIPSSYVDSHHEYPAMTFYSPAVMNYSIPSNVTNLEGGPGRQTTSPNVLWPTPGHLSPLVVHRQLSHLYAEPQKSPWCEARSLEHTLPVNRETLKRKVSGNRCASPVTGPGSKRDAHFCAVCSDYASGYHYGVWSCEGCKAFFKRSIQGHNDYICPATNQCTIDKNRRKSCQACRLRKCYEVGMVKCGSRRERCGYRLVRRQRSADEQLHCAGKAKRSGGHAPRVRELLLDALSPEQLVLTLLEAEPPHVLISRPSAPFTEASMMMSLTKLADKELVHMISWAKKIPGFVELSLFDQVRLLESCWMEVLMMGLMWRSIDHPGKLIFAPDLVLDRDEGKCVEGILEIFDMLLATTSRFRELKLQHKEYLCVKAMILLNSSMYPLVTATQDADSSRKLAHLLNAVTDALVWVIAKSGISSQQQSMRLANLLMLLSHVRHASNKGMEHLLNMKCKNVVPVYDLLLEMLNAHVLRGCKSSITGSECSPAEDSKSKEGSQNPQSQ
# Method in brief: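 Fluorescence gain from complemented reporter fragments on ER-beta LBD homodimer in HEK293T was quantified against DMSO controls after 8 h treatment, fixation in 4% formaldehyde and Draq5 staining.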
# [3] = target: human Thyroid Receptor Alpha (TRa), THRA (gene 7067) (UniProt P10827); test: NVS_NR_hTRa_Antagonist: NovaScreen (NVS) Nuclear Receptor Binding Assay for human Thyroid Receptor Alpha Antagonism (TRa) (AID 2283362);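 further: activity is loss of signal relative to DMSO baseline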
# Chain of human Thyroid Receptor Alpha (TRa), THRA (gene 7067) (P10827 whole entry, looked up): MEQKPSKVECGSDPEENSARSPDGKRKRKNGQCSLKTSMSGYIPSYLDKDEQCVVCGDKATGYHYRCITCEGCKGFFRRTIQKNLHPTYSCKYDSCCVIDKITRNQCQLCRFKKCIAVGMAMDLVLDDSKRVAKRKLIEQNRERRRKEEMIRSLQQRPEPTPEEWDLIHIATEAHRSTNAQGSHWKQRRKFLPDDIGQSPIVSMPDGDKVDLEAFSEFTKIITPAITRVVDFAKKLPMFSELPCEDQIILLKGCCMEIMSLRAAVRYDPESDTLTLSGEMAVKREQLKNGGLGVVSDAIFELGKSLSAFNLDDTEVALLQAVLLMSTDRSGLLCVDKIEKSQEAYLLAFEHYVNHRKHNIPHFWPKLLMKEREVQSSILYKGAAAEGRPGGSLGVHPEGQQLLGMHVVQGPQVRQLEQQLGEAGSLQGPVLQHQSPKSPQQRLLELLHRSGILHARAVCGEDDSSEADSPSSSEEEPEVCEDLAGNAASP
# Method in brief: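 Actives from a duplicate 25 uM single-point screen were retested in concentration series. The cell-free antagonist-format binding assay was read by AlphaLISA chemiluminescence at 1 h, scored as signal loss relative to DMSO.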
# [4] = target: Glucocorticoid receptor (Homo sapiens) (UniProt P04150); test: NVS_NR_hGR: NovaScreen (NVS) Nuclear Receptor Binding Assay for human Glucocorticoid Receptor (GR) (AID 2283363);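 on AC50: activity is loss of specific radioligand binding signal relative to DMSO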
# Chain of Glucocorticoid receptor (Homo sapiens) (P04150 whole entry, looked up): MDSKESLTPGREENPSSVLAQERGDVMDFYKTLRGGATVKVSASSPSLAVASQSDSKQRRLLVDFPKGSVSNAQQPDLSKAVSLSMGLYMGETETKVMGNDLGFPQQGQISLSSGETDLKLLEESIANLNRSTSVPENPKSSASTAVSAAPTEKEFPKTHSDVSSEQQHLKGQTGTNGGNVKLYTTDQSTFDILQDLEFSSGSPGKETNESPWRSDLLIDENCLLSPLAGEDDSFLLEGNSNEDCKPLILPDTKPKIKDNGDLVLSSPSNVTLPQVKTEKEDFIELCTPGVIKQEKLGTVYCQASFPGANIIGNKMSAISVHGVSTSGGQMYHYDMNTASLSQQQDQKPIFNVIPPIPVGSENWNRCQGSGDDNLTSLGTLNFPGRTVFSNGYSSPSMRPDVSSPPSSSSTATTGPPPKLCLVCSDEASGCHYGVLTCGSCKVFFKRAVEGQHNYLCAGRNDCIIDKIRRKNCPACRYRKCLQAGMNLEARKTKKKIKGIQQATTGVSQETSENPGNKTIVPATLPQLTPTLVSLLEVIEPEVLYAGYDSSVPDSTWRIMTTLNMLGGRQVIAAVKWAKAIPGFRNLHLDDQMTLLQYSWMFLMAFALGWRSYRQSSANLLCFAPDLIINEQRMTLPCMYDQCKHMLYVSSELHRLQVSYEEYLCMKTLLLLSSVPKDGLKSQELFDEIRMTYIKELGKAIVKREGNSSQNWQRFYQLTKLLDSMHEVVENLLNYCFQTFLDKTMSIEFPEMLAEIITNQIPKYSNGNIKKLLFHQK
# Method in brief: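 Single-readout cell-free binding: radioligand plus extracted receptor, 16-hour dosing, filter radiodetection; 25 uM duplicate primary, concentration series secondary.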
# [5] = target: rat Androgen Receptor (AR), Ar (gene 24208) (UniProt P15207); test: NVS_NR_rAR: NovaScreen (NVS) Nuclear Receptor Binding Assay for rat Androgen Receptor (AR) (AID 2283366)
# Chain of rat Androgen Receptor (AR), Ar (gene 24208) (P15207 whole entry, looked up): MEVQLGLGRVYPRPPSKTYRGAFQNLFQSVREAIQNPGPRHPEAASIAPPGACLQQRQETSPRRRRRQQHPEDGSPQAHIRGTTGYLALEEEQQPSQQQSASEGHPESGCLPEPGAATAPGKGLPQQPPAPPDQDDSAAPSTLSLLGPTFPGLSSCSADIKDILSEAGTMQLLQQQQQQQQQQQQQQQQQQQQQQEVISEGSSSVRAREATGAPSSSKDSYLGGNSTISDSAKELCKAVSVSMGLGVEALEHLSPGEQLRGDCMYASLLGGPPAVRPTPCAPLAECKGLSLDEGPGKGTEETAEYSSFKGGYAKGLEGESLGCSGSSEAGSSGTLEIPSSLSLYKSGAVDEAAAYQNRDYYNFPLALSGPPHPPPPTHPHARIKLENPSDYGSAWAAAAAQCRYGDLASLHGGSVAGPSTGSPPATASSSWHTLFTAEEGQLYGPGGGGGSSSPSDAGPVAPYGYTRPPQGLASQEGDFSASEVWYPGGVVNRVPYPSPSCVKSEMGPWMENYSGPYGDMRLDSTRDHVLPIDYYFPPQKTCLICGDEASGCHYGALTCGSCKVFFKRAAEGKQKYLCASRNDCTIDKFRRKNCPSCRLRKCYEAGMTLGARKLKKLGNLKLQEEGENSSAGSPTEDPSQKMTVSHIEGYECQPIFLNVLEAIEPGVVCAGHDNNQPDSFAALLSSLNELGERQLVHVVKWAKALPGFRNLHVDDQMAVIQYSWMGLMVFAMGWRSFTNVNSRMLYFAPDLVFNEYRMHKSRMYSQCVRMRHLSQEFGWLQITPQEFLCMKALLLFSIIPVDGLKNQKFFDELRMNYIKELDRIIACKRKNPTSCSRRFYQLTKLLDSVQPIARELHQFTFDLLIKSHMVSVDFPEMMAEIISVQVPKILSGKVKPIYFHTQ
# Method in brief: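 Actives from a duplicate single-concentration (25 uM) primary run went on to concentration series. Displacement of radioligand was counted by filtration and scintillation, 18 h post-dose, using prostate extracts from testosterone-pretreated rats, with DMSO as baseline.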
# [6] = target: human Dopamine Transporter (DAT), SLC6A3 (gene 6531) (UniProt Q01959); test: NVS_TR_hDAT: NovaScreen (NVS) Transporter Assay for human Dopamine Transporter (DAT) (AID 2283374);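 further: activity means loss of bound radioligand signal relative to DMSO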
# Method in brief: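 Extracted human SLC6A3 protein incubated 1 h with radioligand and test chemical; bound fraction separated on filters and counted. Single 25 uM duplicate screen preceded concentration-response follow-up; positive and negative controls on every plate.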
# [7] = target: Norway rat Vesicular Monoamine Transporter (VMAT2), neurotransmitter transporter, Slc18a2 (gene 25549) (UniProt Q01827); test: NVS_TR_rVMAT2: NovaScreen (NVS) Transporter Assay for Norway rat Vesicular Monoamine Transporter (VMAT2), neurotransmitter transporter (AID 2283376);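 further: actives lower the bound radioligand signal below the DMSO level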
# Chain of Norway rat Vesicular Monoamine Transporter (VMAT2), neurotransmitter transporter, Slc18a2 (gene 25549) (Q01827 whole entry, looked up): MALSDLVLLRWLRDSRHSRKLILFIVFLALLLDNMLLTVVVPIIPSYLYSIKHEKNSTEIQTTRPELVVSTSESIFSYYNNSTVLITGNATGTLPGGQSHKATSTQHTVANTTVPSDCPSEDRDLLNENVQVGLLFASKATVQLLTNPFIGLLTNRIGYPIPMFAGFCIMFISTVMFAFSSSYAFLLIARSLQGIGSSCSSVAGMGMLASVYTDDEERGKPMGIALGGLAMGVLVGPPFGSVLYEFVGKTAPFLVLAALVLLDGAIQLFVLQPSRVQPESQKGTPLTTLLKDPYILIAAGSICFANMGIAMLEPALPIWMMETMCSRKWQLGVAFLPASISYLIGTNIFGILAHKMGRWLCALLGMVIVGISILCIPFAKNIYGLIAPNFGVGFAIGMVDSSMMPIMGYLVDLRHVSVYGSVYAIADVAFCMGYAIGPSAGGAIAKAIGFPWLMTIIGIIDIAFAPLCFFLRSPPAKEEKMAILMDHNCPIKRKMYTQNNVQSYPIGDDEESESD
# Method in brief: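 Binding endpoint from rat forebrain tissue, cell-free; 1 h incubation; filtered radioligand counted; 25 uM duplicate primary then dose series; DMSO negative control.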
# [8] = target: Peroxisome proliferator-activated receptor gamma (Homo sapiens) (UniProt P37231); test: NVS_NR_hPPARg: NovaScreen (NVS) Nuclear Receptor Binding Assay for human Peroxisome Proliferator-activated Receptor gamma (PPARg) (AID 2283370)
# Chain of Peroxisome proliferator-activated receptor gamma (Homo sapiens) (P37231 whole entry, looked up): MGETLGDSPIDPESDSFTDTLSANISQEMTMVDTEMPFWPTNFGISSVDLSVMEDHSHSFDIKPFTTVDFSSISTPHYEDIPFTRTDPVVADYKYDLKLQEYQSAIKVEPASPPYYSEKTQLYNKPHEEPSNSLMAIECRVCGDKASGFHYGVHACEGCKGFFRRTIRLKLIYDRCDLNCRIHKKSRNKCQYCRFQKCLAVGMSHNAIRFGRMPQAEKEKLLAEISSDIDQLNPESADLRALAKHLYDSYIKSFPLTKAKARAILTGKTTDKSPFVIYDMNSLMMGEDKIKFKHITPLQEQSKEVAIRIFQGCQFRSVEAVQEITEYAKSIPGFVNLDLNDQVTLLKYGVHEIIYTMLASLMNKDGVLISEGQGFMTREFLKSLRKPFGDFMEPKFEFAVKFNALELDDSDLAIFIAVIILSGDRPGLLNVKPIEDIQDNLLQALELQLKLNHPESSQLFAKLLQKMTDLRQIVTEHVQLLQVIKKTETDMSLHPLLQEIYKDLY
# Method in brief: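 Fluorescence polarization readout of ligand binding to extracted human PPARg, measured at 2 h. Duplicate single-point screen at 25 uM, then concentration-series retesting; activity defined as signal loss versus DMSO.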
# [9] = target: rat Serotonin Transporter (SERT), Slc6a4 (gene 25553) (UniProt P31652); test: NVS_TR_rSERT: NovaScreen (NVS) Transporter Assay for rat Serotonin Transporter (SERT) (AID 2283375)
# Method in brief: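 Radioligand binding with competitive displacement on rat forebrain membrane preparations, counted by filtration and scintillation after 1 h. Primary single-point duplicates at 25 uM; active chemicals followed up in concentration-response. DMSO served as baseline.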
# [10] = target: human Peroxisome Proliferator-activated Receptor alpha (PPARa), PPARA (gene 5465) (UniProt Q07869); test: NVS_NR_hPPARa: NovaScreen (NVS) Nuclear Receptor Binding Assay for human Peroxisome Proliferator-activated Receptor alpha (PPARa) (AID 2283359);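 further: activity means loss of TR-FRET signal versus DMSO baseline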
# Chain of human Peroxisome Proliferator-activated Receptor alpha (PPARa), PPARA (gene 5465) (Q07869 whole entry, looked up): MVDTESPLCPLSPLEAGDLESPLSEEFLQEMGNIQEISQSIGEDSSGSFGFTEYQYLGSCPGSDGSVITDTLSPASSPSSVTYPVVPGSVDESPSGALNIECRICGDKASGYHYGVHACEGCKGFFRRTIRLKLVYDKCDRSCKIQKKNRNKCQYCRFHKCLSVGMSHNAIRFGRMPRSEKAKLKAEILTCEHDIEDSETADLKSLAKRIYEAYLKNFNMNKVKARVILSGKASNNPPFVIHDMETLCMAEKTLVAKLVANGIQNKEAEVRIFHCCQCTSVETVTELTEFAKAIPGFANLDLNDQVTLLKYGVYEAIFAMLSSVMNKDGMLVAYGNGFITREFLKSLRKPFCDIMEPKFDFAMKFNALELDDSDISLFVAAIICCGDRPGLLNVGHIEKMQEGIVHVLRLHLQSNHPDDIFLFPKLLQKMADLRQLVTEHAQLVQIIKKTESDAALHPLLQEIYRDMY
# Method in brief: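 One-hour incubation, cell-free extracted protein, TR-FRET binding readout; signal loss vs DMSO scored. Screen: 25 uM duplicates, confirmatory dose series for actives.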
# [11] = target: Retinoic acid receptor alpha (Homo sapiens) (UniProt P10276); test: NVS_NR_hRAR_Antagonist: NovaScreen (NVS) Nuclear Receptor Binding Assay for human Retinoic Acid Alpha Receptor Antagonism (RAR) (AID 2283358)
# Method in brief: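 Chemicals were first tested in duplicate at 25 uM, then actives in concentration series, in a cell-free TR-FRET antagonist binding format. Measurements were taken 2 hours after dosing and loss of signal was evaluated against DMSO controls.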
smiles,measurement,setting,value
COc1ccc(N)cc1,outcome,[1],inactive
Nc1ncn[nH]1,outcome,[2],inactive
same,outcome,[3],inactive
same,outcome,[1],inactive
[Cl][Sn]([c]1ccccc1)([c]1ccccc1)[c]1ccccc1,AC50,[4],3.31 µM (active)
same,AC50,[5],2.42 µM (active)
same,AC50,[6],2.89 µM (active)
same,outcome,[7],inactive
CCC[CH2][Sn]([CH2]CCC)([CH2]CCC)[CH2]CCC,outcome,[2],inactive
same,outcome,[8],inactive
O=C(CBr)c1ccc(O)cc1,outcome,[2],inactive
same,outcome,[1],inactive
OC(Cc1ccccc1Cl)(Cn1[nH]cnc1=S)C1(Cl)CC1 (stereo not drawn),outcome,[5],inactive
Nc1ccc(N)cc1,outcome,[2],inactive
same,AC50,[3],31.7 µM (active)
same,AC50,[1],25 µM (active)
N#Cc1ccccc1N,AC50,[9],17.6 µM (active)
O=[N+]([O-])c1ccccc1O,outcome,[2],inactive
same,outcome,[8],inactive
O=[N+]([O-])c1cccc2ccccc12,AC50,[9],9.17 µM (active)
CCCCCCCCCCCCOS(=O)(=O)O,AC50,[10],15.8 µM (active) and 8.71 µM (active)
same,AC50,[4],11.6 µM (active) and 12.7 µM (active)
same,AC50,[1],38.1 µM (active) and 17.4 µM (active)
same,outcome,[7],inactive
CCOc1cc(C=O)ccc1O,outcome,[3],inactive
Cc1ccc2nc3sc(=O)sc3nc2c1,AC50,[4],1.64 µM (active)
CCCCCCCCCCCCc1cccc(S(=O)(=O)O)c1,AC50,[11],22.5 µM (active)
same,AC50,[10],9.25 µM (active)
same,AC50,[4],4.55 µM (active)
same,AC50,[1],26.6 µM (active)
same,AC50,[6],32.9 µM (active)
Clc1cccc(Cl)c1Cl,outcome,[11],inactive
same,outcome,[1],inactive
Oc1cc(Cl)c(Cl)cc1Cl,AC50,[2],43.8 µM (active)
same,outcome,[10],inactive
same,outcome,[8],inactive
same,outcome,[7],inactive
Cc1cccc(OP(=O)(Oc2cccc(C)c2)Oc2cccc(C)c2)c1,outcome,[4],inactive
